# Data from paper PMC7862700, “An all-to-all approach to the identification of sequence-specific readers for epigenetic DNA modifications on cytosine”.
# Key:
# Experiment in all cases: DAPPL (digital affinity profiling via proximity ligation, sequencing); 10 mM Tris-HCl pH 7.5, 50 mM NaCl, 1 mM DTT, 4% glycerol, room temperature, 30 min; GST-TFs on glutathione beads, 16-mer random dsDNA library, 0.1% formaldehyde crosslink after washing; high values mean tight binding
# HSF1 = HSF1 (Homo sapiens, UniProt Q00613 1-529); details: protein: recombinant; tags: N-terminal GST; chain copies: 3; dsDNA, one strand shown
# Sequence of HSF1 (Q00613 whole entry, the tested form may be a part): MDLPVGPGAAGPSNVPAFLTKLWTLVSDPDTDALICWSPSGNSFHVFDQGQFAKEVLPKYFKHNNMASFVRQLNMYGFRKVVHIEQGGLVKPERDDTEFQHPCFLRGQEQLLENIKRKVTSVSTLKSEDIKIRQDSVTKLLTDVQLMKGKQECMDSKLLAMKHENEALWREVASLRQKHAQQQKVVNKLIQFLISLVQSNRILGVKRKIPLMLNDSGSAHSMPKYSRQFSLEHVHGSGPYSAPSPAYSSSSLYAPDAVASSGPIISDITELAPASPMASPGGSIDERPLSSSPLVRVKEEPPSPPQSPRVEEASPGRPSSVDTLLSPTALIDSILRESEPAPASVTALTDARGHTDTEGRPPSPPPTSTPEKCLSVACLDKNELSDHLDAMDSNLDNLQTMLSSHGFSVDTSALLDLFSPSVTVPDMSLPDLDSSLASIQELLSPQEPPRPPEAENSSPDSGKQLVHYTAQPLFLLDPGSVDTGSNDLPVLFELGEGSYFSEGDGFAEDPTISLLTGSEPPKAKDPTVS
# Outline: (§1)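 Binding signal is given per hexamer as its read frequency for a factor divided by its frequency in the tag-only sample. GST-fused human transcription factors were expressed in yeast, captured on glutathione beads, barcoded with DNA and pooled with that sample, then incubated with 200 nmole of a 16-mer random double-stranded DNA library in Tris/NaCl/DTT/glycerol buffer for 30 min at room temperature. The pools were then washed, crosslinked, proximity-ligated, amplified by PCR and sequenced on an Illumina NextSeq500.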
# SPI1 = SPI1 (Homo sapiens, UniProt P17947 1-270); details: protein: recombinant; tags: N-terminal GST; dsDNA, one strand shown
# Outline: as §1
# ELF5 = target: T1, ELF5 (Homo sapiens, UniProt Q9UKW6-2 1-255); details: protein: recombinant; tags: N-terminal GST; dsDNA, one strand shown
# T1 sequence: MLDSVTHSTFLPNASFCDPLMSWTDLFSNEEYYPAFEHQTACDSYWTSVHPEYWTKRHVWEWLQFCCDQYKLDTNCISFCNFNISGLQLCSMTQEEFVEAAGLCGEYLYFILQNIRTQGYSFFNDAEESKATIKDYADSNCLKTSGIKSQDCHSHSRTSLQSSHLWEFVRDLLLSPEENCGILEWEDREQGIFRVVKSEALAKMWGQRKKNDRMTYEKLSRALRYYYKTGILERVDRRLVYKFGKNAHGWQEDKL
# Outline: as §1
# CRX = CRX (Homo sapiens, UniProt O43186 1-299); details: protein: recombinant; tags: N-terminal GST; dsDNA, one strand shown
# Sequence of CRX (O43186 whole entry): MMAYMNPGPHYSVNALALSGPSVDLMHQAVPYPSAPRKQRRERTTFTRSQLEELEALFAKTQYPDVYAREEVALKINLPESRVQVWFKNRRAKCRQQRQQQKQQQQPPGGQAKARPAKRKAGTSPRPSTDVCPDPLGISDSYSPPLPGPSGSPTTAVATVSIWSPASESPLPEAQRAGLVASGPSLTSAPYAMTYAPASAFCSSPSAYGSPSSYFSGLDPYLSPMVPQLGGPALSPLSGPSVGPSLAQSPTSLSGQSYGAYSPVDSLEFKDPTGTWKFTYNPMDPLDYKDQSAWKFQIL
# Outline: as §1
# SPDEF = target: T2, SPDEF (Homo sapiens, UniProt O95238 1-335); details: protein: recombinant; tags: N-terminal GST; dsDNA, one strand shown
# T2 sequence: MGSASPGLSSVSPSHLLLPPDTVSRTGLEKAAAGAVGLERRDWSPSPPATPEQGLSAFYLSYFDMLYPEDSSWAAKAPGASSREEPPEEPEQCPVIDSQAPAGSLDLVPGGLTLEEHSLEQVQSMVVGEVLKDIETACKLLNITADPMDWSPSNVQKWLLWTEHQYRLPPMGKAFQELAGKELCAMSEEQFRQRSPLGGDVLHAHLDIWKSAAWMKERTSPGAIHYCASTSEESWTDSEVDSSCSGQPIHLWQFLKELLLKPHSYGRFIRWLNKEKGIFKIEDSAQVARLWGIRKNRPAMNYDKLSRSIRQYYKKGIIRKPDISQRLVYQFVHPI
# Outline: as §1
# FEV = target: T3, FEV (Homo sapiens, UniProt Q99581 1-238); details: protein: recombinant; tags: N-terminal GST; dsDNA, one strand shown
# T3 sequence: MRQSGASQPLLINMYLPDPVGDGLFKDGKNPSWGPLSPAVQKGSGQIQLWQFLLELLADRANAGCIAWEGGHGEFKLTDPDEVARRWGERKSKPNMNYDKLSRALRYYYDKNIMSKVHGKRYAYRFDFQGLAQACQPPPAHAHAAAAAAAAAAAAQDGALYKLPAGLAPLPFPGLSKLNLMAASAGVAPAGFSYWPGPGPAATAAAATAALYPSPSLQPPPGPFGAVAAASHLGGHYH
# Outline: as §1
sequence,measurement,setting,value
AGAAAC,binding signal,HSF1,"1.78 fold enrichment (6-mer frequency, TF over GST control)"
TGGTTG,binding signal,SPI1,"1.06 fold enrichment (6-mer frequency, TF over GST control)"
same,binding signal,ELF5,"1 fold enrichment (6-mer frequency, TF over GST control)"
TAAGTC,binding signal,HSF1,"1.21 fold enrichment (6-mer frequency, TF over GST control)"
same,binding signal,CRX,"1.79 fold enrichment (6-mer frequency, TF over GST control)"
same,binding signal,SPDEF,"1.01 fold enrichment (6-mer frequency, TF over GST control)"
CGCTAA,binding signal,HSF1,"1.09 fold enrichment (6-mer frequency, TF over GST control)"
same,binding signal,CRX,"1.34 fold enrichment (6-mer frequency, TF over GST control)"
TCTGGA,binding signal,SPI1,"1.01 fold enrichment (6-mer frequency, TF over GST control)"
same,binding signal,FEV,"1.08 fold enrichment (6-mer frequency, TF over GST control)"
same,binding signal,HSF1,"3.75 fold enrichment (6-mer frequency, TF over GST control)"
same,binding signal,CRX,"1.72 fold enrichment (6-mer frequency, TF over GST control)"
GTTTGC,binding signal,SPI1,"1.03 fold enrichment (6-mer frequency, TF over GST control)"
same,binding signal,ELF5,"1.07 fold enrichment (6-mer frequency, TF over GST control)"
CTCGGG,binding signal,HSF1,"1.04 fold enrichment (6-mer frequency, TF over GST control)"
CGTTGC,binding signal,FEV,"1.11 fold enrichment (6-mer frequency, TF over GST control)"
same,binding signal,SPDEF,"1.18 fold enrichment (6-mer frequency, TF over GST control)"
same,binding signal,ELF5,"1.03 fold enrichment (6-mer frequency, TF over GST control)"
ATTCGG,binding signal,HSF1,"1.11 fold enrichment (6-mer frequency, TF over GST control)"
GTCACG,binding signal,SPI1,"1.05 fold enrichment (6-mer frequency, TF over GST control)"
same,binding signal,SPDEF,"1.02 fold enrichment (6-mer frequency, TF over GST control)"
GCTGCA,binding signal,SPI1,"1 fold enrichment (6-mer frequency, TF over GST control)"
same,binding signal,FEV,"1.01 fold enrichment (6-mer frequency, TF over GST control)"
TAGTTG,binding signal,CRX,"1.03 fold enrichment (6-mer frequency, TF over GST control)"
TAGGTA,binding signal,FEV,"1 fold enrichment (6-mer frequency, TF over GST control)"
same,binding signal,HSF1,"1.03 fold enrichment (6-mer frequency, TF over GST control)"
same,binding signal,CRX,"1.22 fold enrichment (6-mer frequency, TF over GST control)"
same,binding signal,SPDEF,"1.02 fold enrichment (6-mer frequency, TF over GST control)"
TTGGAA,binding signal,HSF1,"1.32 fold enrichment (6-mer frequency, TF over GST control)"
same,binding signal,CRX,"1.07 fold enrichment (6-mer frequency, TF over GST control)"
GATGGG,binding signal,SPDEF,"1.08 fold enrichment (6-mer frequency, TF over GST control)"
GATCCA,binding signal,FEV,"1.07 fold enrichment (6-mer frequency, TF over GST control)"
same,binding signal,HSF1,"1.21 fold enrichment (6-mer frequency, TF over GST control)"
same,binding signal,CRX,"1.23 fold enrichment (6-mer frequency, TF over GST control)"
same,binding signal,SPDEF,"1.17 fold enrichment (6-mer frequency, TF over GST control)"
same,binding signal,ELF5,"1.03 fold enrichment (6-mer frequency, TF over GST control)"
GATTAA,binding signal,FEV,"1.02 fold enrichment (6-mer frequency, TF over GST control)"
same,binding signal,HSF1,"2.83 fold enrichment (6-mer frequency, TF over GST control)"
same,binding signal,CRX,"4.96 fold enrichment (6-mer frequency, TF over GST control)"
same,binding signal,SPDEF,"1.08 fold enrichment (6-mer frequency, TF over GST control)"
TACAGC,binding signal,FEV,"1.01 fold enrichment (6-mer frequency, TF over GST control)"
same,binding signal,CRX,"1.07 fold enrichment (6-mer frequency, TF over GST control)"
same,binding signal,ELF5,"1.07 fold enrichment (6-mer frequency, TF over GST control)"
GCCGCT,binding signal,SPI1,"1.12 fold enrichment (6-mer frequency, TF over GST control)"
same,binding signal,FEV,"1.05 fold enrichment (6-mer frequency, TF over GST control)"
same,binding signal,CRX,"1.02 fold enrichment (6-mer frequency, TF over GST control)"
same,binding signal,ELF5,"1.03 fold enrichment (6-mer frequency, TF over GST control)"
CGCGAT,binding signal,SPI1,"1.09 fold enrichment (6-mer frequency, TF over GST control)"
same,binding signal,HSF1,"1.23 fold enrichment (6-mer frequency, TF over GST control)"
same,binding signal,CRX,"1.1 fold enrichment (6-mer frequency, TF over GST control)"
same,binding signal,SPDEF,"1.05 fold enrichment (6-mer frequency, TF over GST control)"
same,binding signal,ELF5,"1.04 fold enrichment (6-mer frequency, TF over GST control)"
CACCTA,binding signal,SPI1,"1.03 fold enrichment (6-mer frequency, TF over GST control)"
ACAGCC,binding signal,FEV,"1.02 fold enrichment (6-mer frequency, TF over GST control)"
same,binding signal,SPDEF,"1.02 fold enrichment (6-mer frequency, TF over GST control)"
same,binding signal,ELF5,"1.03 fold enrichment (6-mer frequency, TF over GST control)"
GGTAAC,binding signal,SPI1,"1.02 fold enrichment (6-mer frequency, TF over GST control)"
same,binding signal,FEV,"1.05 fold enrichment (6-mer frequency, TF over GST control)"
same,binding signal,ELF5,"1.02 fold enrichment (6-mer frequency, TF over GST control)"
ACCCCT,binding signal,SPI1,"1.1 fold enrichment (6-mer frequency, TF over GST control)"
same,binding signal,FEV,"1.08 fold enrichment (6-mer frequency, TF over GST control)"
same,binding signal,SPDEF,"1.16 fold enrichment (6-mer frequency, TF over GST control)"
same,binding signal,ELF5,"1 fold enrichment (6-mer frequency, TF over GST control)"
CATTGC,binding signal,SPI1,"1.05 fold enrichment (6-mer frequency, TF over GST control)"
same,binding signal,FEV,"1.04 fold enrichment (6-mer frequency, TF over GST control)"
AGCTGA,binding signal,SPI1,"1.01 fold enrichment (6-mer frequency, TF over GST control)"
same,binding signal,CRX,"1.11 fold enrichment (6-mer frequency, TF over GST control)"
GCACCT,binding signal,SPI1,"1.05 fold enrichment (6-mer frequency, TF over GST control)"
same,binding signal,FEV,"1.04 fold enrichment (6-mer frequency, TF over GST control)"
same,binding signal,SPDEF,"1.09 fold enrichment (6-mer frequency, TF over GST control)"
TCAGCT,binding signal,SPI1,"1.04 fold enrichment (6-mer frequency, TF over GST control)"
same,binding signal,HSF1,"1.07 fold enrichment (6-mer frequency, TF over GST control)"
same,binding signal,CRX,"1.39 fold enrichment (6-mer frequency, TF over GST control)"
CGCAAC,binding signal,FEV,"1.07 fold enrichment (6-mer frequency, TF over GST control)"
same,binding signal,SPDEF,"1.03 fold enrichment (6-mer frequency, TF over GST control)"
same,binding signal,ELF5,"1.01 fold enrichment (6-mer frequency, TF over GST control)"
ACCACG,binding signal,SPI1,"1.01 fold enrichment (6-mer frequency, TF over GST control)"
same,binding signal,FEV,"1.05 fold enrichment (6-mer frequency, TF over GST control)"
same,binding signal,SPDEF,"1.06 fold enrichment (6-mer frequency, TF over GST control)"
same,binding signal,ELF5,"1.02 fold enrichment (6-mer frequency, TF over GST control)"
GTCGAC,binding signal,SPI1,"1.08 fold enrichment (6-mer frequency, TF over GST control)"
same,binding signal,FEV,"1.02 fold enrichment (6-mer frequency, TF over GST control)"
same,binding signal,SPDEF,"1.06 fold enrichment (6-mer frequency, TF over GST control)"
GTGGCA,binding signal,SPI1,"1.04 fold enrichment (6-mer frequency, TF over GST control)"
same,binding signal,FEV,"1.09 fold enrichment (6-mer frequency, TF over GST control)"
CGGCCC,binding signal,FEV,"1 fold enrichment (6-mer frequency, TF over GST control)"
GCCGCA,binding signal,FEV,"1.01 fold enrichment (6-mer frequency, TF over GST control)"
GCCGTC,binding signal,SPDEF,"1.03 fold enrichment (6-mer frequency, TF over GST control)"
CATGGC,binding signal,SPI1,"1.04 fold enrichment (6-mer frequency, TF over GST control)"
same,binding signal,FEV,"1.04 fold enrichment (6-mer frequency, TF over GST control)"
